The whole screen tested about 200,000 compounds, of which about 700 (0.35%) were called active.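 How the source made its calls: active means inhibition above a set limit, the mean inhibition across all tested compounds plus 3 SD (cut at about 34% in these data); inactive means the rest.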 Shown is part of a subset that was picked to be rich in actives.
Assay: blockers of IFN-gamma driven STAT1 reporter – cell-based, HTS, luciferase reporter, primary screen (AID 920);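 further: 0% = IFN-gamma with DMSO and 100% = IFN-gamma with 300 µM nifuroxazide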
Settings: NIH 3T3 STAT1-luciferase reporter, luminescence, at 5.5 µM, active compounds read high
In the case of `CC[C@H]1CN2CCc3cc(OC)c(OC)cc3[C@@H]2C[C@@H]1C[C@H]1NCCc2cc(OC)c(OC)cc21`, the inhibition was 71.5% (active).
With `Cc1nc2ccccc2c(C)c1C(=O)c1ccc(F)cc1` the inhibition was 15.9% (inactive).
In the case of `COCCn1c(C)cc(C2=NNC(=Nc3ccc(F)cc3)SC2)c1C`, the inhibition was -36.4% (inactive).
With `Cc1ncoc1C(=O)NCCC(c1ccccc1)c1ccccc1` the inhibition was -1.04% (inactive).
For `CC(=O)c1cc(C#N)c(N2CCCCC2)nc1C`, the inhibition was 2.46% (inactive).
With `Cc1cc(C2=NNC(=Nc3ccc(S(=O)(=O)N4CCOCC4)cc3)SC2)c(C)n1CC1CCCO1` (configuration not stated) the inhibition was -1.28% (inactive).
With `O=C(NNC(=O)C1CCN(c2ncccn2)CC1)c1ccccc1` the inhibition was -0.55% (inactive).
With `CCCCCC(=O)Nc1ccc2oc(-c3ccncc3)nc2c1` the inhibition was -3.9% (inactive).
With `O=C(COC(=O)c1ccc(F)cc1)Nc1nc2ccc([N+](=O)[O-])cc2s1` the inhibition was -0.42% (inactive).
In the case of `O=C(/C=C/c1ccccc1[N+](=O)[O-])NCC1CCCO1` (configuration not stated), the inhibition was -5.46% (inactive).
For `CCOc1ccc(OCc2ccc(C(=O)Nc3cccc(C)n3)o2)cc1`, the inhibition was -24.1% (inactive).
For `C=CCN(C(=O)c1cc(C)cc(C)c1)C1(C(=O)Nc2ccccc2)CCN(C(C)C)CC1`, the inhibition was -4.59% (inactive).
In the case of `CCOc1c(Cl)cc(/C=N/O)cc1OC`, the inhibition was 5.54% (inactive).
In the case of `CCc1ccc(-c2nn(-c3ccccc3)cc2CSC(=N)N)cc1`, the inhibition was -3.6% (inactive).
For `c1c2c(cc3sc(N4CCCCC4)nc13)OCCO2`, the inhibition was 47.8% (active).
For `CCc1cc2c(SCC(=O)Nc3ncc(Cl)c(C)c3Cl)ncnc2s1`, the inhibition was -4.22% (inactive).
With `Cc1ccc(-c2cn3cc([N+](=O)[O-])ccc3n2)cc1` the inhibition was -37.1% (inactive).
With `Nc1ncc(-c2cc3ccccc3oc2=O)s1` the inhibition was -72.7% (inactive).
In the case of `COc1ccc(C(=O)/C=C/Nc2ccccn2)cc1`, the inhibition was 82.5% (active).
In the case of `Cc1ccc(Oc2ccc(N)cc2)cc1`, the inhibition was -19.6% (inactive).
In the case of `O=C(CSC(=S)N1CCOCC1)c1ccccc1`, the inhibition was -27.1% (inactive).
For `COc1ccc(-c2noc(-c3ccc(C)cc3)n2)cc1`, the inhibition was -36.1% (inactive).
With `CCCC(=O)Nc1ccccc1N1CCN(C(=O)c2ccccc2)CC1` the inhibition was 34.8% (active).
In the case of `CC(=O)NC(Cc1ccc(F)c(F)c1)C(=O)NC1CCN(c2nnnn2-c2ccccc2)CC1` (configuration not stated), the inhibition was 5.49% (inactive).
In the case of `CC(=O)c1c(C)[nH]c(C(=O)OCC(=O)Nc2sc3c(c2C#N)CCCC3)c1C`, the inhibition was -6.37% (inactive).
In the case of `Cn1c(=O)n(C)c2cc(C(=O)Nc3ccc4c(c3)OCO4)ccc21`, the inhibition was 35.6% (active).
For `Cn1cc([N+](=O)[O-])c(C(=O)Nc2ccc3c(c2)OCCO3)n1`, the inhibition was 48.8% (active).
With `CCc1[nH]nc(C(=O)N2CCCC(CNS(=O)(=O)c3cccs3)C2)c1C` (configuration not stated) the inhibition was 0.5% (inactive).
In the case of `Cc1ccc(N(C(=O)Cc2cccs2)C2C=CS(=O)(=O)C2)cc1Cl` (configuration not stated), the inhibition was 0.68% (inactive).
For `CCOc1ccc(NC(=O)CSc2ncnc3c2sc2ccccc23)cc1`, the inhibition was 1.83% (inactive).
In the case of `O=C(CCN1CCN(c2ccccc2)CC1)NNC(=S)Nc1ccccc1`, the inhibition was 12.2% (inactive).
In the case of `Nc1ccc(Oc2ccc(Cl)cc2)cc1`, the inhibition was -14.9% (inactive).
For `O=C(O)c1cccc(NC(=S)N/N=C/c2c[nH]c3ccccc23)c1`, the inhibition was 58% (active).
In the case of `COc1ccc(C(=O)Nc2ccc3c(c2)OCO3)cc1OC`, the inhibition was -0.74% (inactive).
For `Brc1ccc(-c2csc(N/N=C/c3ccc4c(c3)OCO4)n2)cc1`, the inhibition was -12.1% (inactive).
In the case of `CCn1c2ccccc2c2cc(NC(=O)COC(=O)c3cc(S(=O)(=O)N4CCCCC4)ccc3Cl)ccc21`, the inhibition was 5.58% (inactive).
In the case of `O=C(O)c1ccc(N/N=C/c2ccc3ncccc3c2)cc1`, the inhibition was 37.4% (active).
In the case of `CCOc1cc(NC(=O)c2ccccn2)c(OCC)cc1NC(=O)c1ccc(OC)cc1`, the inhibition was 3.8% (inactive).
In the case of `O=C1C2C3C=CC(C4CC34)C2C(=O)N1c1nccs1` (configuration not stated), the inhibition was 3.92% (inactive).
In the case of `COc1ccccc1C(=O)NNC(=O)c1ccc(NC(=O)c2ccccc2)cc1`, the inhibition was 3.37% (inactive).
For `CCOC(=O)C1C(c2ccc(Cl)cc2)NC(=S)NC1(O)C(F)(F)F` (configuration not stated), the inhibition was 10.5% (inactive).
With `COc1cccc(-c2nc3cc(C)ccc3o2)c1` the inhibition was -6.24% (inactive).
With `CCCCn1c(O)c(N=NC(=O)Cn2c(C(F)(F)F)nc3ccccc32)c2ccccc21` the inhibition was -1.73% (inactive).
In the case of `CCCCOc1ccc(C(=O)NCC(=O)OCC(=O)N2CCN(S(=O)(=O)c3ccc(C)cc3C)CC2)cc1`, the inhibition was -1.91% (inactive).
For `Cc1ccc2[nH]cc(CCNC(=O)c3ccc([N+](=O)[O-])cc3)c2c1`, the inhibition was -1.14% (inactive).
With `Cc1nn(C)cc1C(=O)Nc1ccccc1Br` the inhibition was -7.01% (inactive).
In the case of `COc1ccc(-c2nc(-c3ccccc3)no2)c(OC)c1`, the inhibition was 60.8% (active).
In the case of `COc1ccccc1CNC(=O)c1ccc(SC)cc1OC`, the inhibition was -9.83% (inactive).
For `CCOC(=O)N1CCN(C(=O)C2CCN(Cc3ccc(OC)cc3OC)CC2)CC1`, the inhibition was 5.92% (inactive).
In the case of `Cc1ccc(N/C(N)=N/c2nc(C(F)(F)F)cc(C(F)(F)F)n2)cc1`, the inhibition was -12.9% (inactive).
In the case of `Cn1cc([N+](=O)[O-])c(C(=O)Nc2cnn(Cc3ccc(F)cc3)c2)n1`, the inhibition was 20.5% (inactive).
With `Cc1cc(Cl)ccc1OCCCC(=O)NCc1ccncc1` the inhibition was -1.56% (inactive).
In the case of `COc1ccc(/C=N/NC(=O)c2ccccc2)cc1OS(=O)(=O)c1ccccc1`, the inhibition was 6.31% (inactive).
With `CCn1c(/C=N/NC(=O)c2ccc(OC)cc2)nc2ccccc21` the inhibition was 1.5% (inactive).
In the case of `Clc1ccc2nc(CSc3ccccc3)cn2c1`, the inhibition was 35.4% (active).
In the case of `CCOc1cc(/C=C(/C#N)c2ccc(Cl)cc2)cc(Cl)c1OCC(=O)O`, the inhibition was 47.4% (active).
For `Cc1ccc(NC(=S)N2CCN(c3ncccn3)CC2)cc1C`, the inhibition was 0.8% (inactive).
For `CCc1cc2c(NC3CCCC3)ncnc2s1`, the inhibition was 22.1% (inactive).
In the case of `Cn1cccc1/C=C1\SC(=S)N(NC(=O)c2ccc(Cl)cc2)C1=O`, the inhibition was -4.58% (inactive).
In the case of `COc1ccc(N2CCN(C(=O)c3ccc4c(Cl)c5c(nc4c3)CCCC5)CC2)cc1`, the inhibition was 1.44% (inactive).
For `CCN(CC)C(=O)c1ccc(O)c(OC)c1`, the inhibition was 1.97% (inactive).
For `CC1CC(C)CN(C(=O)CSc2ccsc2[N+](=O)[O-])C1` (configuration not stated), the inhibition was 1.9% (inactive).
